The supplement of paper PMC3545927
This is one part of the list. The hit rate among all sequences tested is not known here.

Target: furin, P09958
Assay: furin cleavage Z-score vs untreated control; higher = more cleavage, active = 3.5 or more, inactive = 1 or less, 8 variable residues between constant flanks
Method in brief: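 Read counts from sequencing released DNA gave abundance for each bead-bound 8-mer peptide–cDNA fusion cut by purified furin over 7.5, 15 or 30 min. The cleavage Z-score compares log counts with furin-free reactions after lowess adjustment and median absolute deviation scaling.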
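Further: purified furin at 1:10 enzyme:substrate in 50 mM HEPES pH 7.5.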

furin, P09958, sequence (P09958 whole entry): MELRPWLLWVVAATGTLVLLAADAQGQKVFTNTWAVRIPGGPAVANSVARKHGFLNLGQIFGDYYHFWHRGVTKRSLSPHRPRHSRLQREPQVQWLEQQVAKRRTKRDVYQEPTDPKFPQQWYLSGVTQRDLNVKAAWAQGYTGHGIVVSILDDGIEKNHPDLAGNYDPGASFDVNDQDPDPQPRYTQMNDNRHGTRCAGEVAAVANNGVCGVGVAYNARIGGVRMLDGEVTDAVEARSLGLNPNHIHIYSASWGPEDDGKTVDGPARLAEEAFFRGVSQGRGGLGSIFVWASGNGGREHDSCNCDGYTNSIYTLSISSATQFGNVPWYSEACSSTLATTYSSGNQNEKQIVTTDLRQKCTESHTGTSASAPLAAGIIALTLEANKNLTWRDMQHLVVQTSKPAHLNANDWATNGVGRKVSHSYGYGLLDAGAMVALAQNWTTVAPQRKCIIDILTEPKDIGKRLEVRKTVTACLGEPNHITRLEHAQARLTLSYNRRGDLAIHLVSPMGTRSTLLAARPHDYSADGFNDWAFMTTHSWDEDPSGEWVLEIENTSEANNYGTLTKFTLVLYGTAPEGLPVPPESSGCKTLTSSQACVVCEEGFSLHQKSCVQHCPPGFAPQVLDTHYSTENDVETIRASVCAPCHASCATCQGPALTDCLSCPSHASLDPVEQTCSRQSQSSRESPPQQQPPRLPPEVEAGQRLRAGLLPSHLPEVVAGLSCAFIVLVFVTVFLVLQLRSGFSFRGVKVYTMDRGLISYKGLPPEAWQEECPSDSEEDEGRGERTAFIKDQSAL

Sequence	furin cleavage Z-score (7.5 min)	furin cleavage Z-score (15 min)	furin cleavage Z-score (30 min)
CAEAEVPCHRAGNASASA [HC2443]	1.31	1.69	-0.0334 (inactive)
CAPLEVVTSTAGNASASA [HC2279]	0.247 (inactive)	0.62 (inactive)	0.87 (inactive)
CAKPAIIPDRAGNASASA [HC1006]	-0.622 (inactive)	0.0184 (inactive)	-0.00549 (inactive)
CAGAVQNEITAGNASASA [HC975]	-1.74 (inactive)	-0.537 (inactive)	-1.39 (inactive)
CAGCPPDSDAAGNASASA [HC1348]	0.143 (inactive)	-0.261 (inactive)	-1.34 (inactive)
CARQRRPWEPAGNASASA [FS-2366]	-0.356 (inactive)	-0.595 (inactive)	-1.76 (inactive)
CARQRRSSGHAGNASASA [FS-3164]	6.61 (active)	6.83 (active)	6.04 (active)
CARQRRHPELAGNASASA [FS-2763]	2.08	1.42	4.23 (active)
CARQRRVAGLAGNASASA [FS-2767]	-1.21 (inactive)	-0.684 (inactive)	1.04
CARQRRSHVLAGNASASA [FS-2766]	2.3	4.17 (active)	4.75 (active)
CASRSLTPCTAGNASASA [HC719]	-0.572 (inactive)	-2.71 (inactive)	0.443 (inactive)
CANYATGNLPAGNASASA [HC242]	-0.747 (inactive)	0.727 (inactive)	-1.07 (inactive)
CAFRRRGRRSAGNASASA [FS-1325]	7.29 (active)	7.04 (active)	5.71 (active)
CAKRRRGRKSAGNASASA [FS-679]	0.804 (inactive)	2.45	1.45
CAYHFRGRRSAGNASASA [FS-1438]	8.22 (active)	8.64 (active)	7.23 (active)
CARMKRAGRVAGNASASA [FS-1751]	5.19 (active)	5.19 (active)	5.87 (active)
CAVKKRKGRVAGNASASA [FS-922]	3.3	4.91 (active)	6.5 (active)
CAEVVRSTWVAGNASASA [HC130]	-1.7 (inactive)	-0.333 (inactive)	-1.26 (inactive)
CACVVIVGRVAGNASASA [HC1000]	0.746 (inactive)	-1.22 (inactive)	1.75
CARMKRIFYRAGNASASA [FS-3162]	0.804 (inactive)	2.26	-0.0374 (inactive)
CALVNLLPAIAGNASASA [HC1100]	1.21	0.684 (inactive)	0.808 (inactive)
